These results are taken from PubChem BioAssay.

Calls of active or inactive are those of the source.

One test is described as follows: budding yeast growth changes without added modifier – OD600, strain BY4716, 24 h, basal condition, primary screen (AID 1173). Conditions: S. cerevisiae BY4716 growth, OD600, 24 h; higher = more signal, called active from +8 up or from −8 down.
Take `COC(=O)[C@@]1(Cc2ccccc2)[C@H]2c3cc(C(=O)N(C)C)n(Cc4ccc(S(C)(=O)=O)cc4)c3C[C@H]2CN1C(=O)c1ccccc1`: the z-score is 1.33 (inactive).
In the case of `O=C1c2ccccc2[C@@]2(Cc3ccccc3N(Cc3ccccc3)C2=O)[C@H](c2ccc(CO)cc2)N1Cc1ccccc1Cl`, the z-score was 0.0388 (inactive).
With `O=C1C[C@@](C(=O)NCc2ccccc2)(c2ccc([N+](=O)[O-])cc2)[C@@H](c2ccc(CO)cc2)N1C1CCCCC1`, the z-score is -0.517 (inactive).
Same read-out and setting: as for `CC(C)c1nc2cc(Br)ccc2c(=O)o1`, the figure is 1.25 (inactive); as for `CCOC(=O)C1=CCC(c2cc3ccccc3[nH]2)N(CCN2CC(C(=O)OCC)=CCC2c2cc3ccccc3[nH]2)C1` (stereo not given), 0.897 (inactive).
Still for that read-out and setting: as for `O=C(NC1CC1)[C@@H]1c2ccccc2C(=O)N(CC23CC4CC(CC(C4)C2)C3)[C@H]1c1ccc(CO)cc1`, the figure is -0.498 (inactive); as for `N#Cc1ccc(NN2C(C(O)C3CC=CCC3)C=CC3C(=O)N(c4ccccc4)C(=O)C32)cc1` (stereo not given), 0.0837 (inactive); as for `O=C(NCC(O)CO)C1N=C(c2ccc(OCCCO)cc2)N(c2ccccc2)O1` (stereo not given), -0.732 (inactive).
Same read-out and setting: the figure for `CCCC[C@H]1OB(O)C[C@H]2C1=C(COc1ccccc1)C[C@H]1C(=O)C=CC(=O)[C@H]12` is -5.19 (inactive); for `COCCn1c(C(=O)N(C)C)cc2c1C[C@H]1CN(C(=O)c3ccccc3)[C@@](Cc3ccc(OC)cc3)(C(=O)OC)[C@@H]21` it is 1.63 (inactive).

The nature of a further test: viability profiling in MM1S myeloma cells – cell-based, resazurin fluorescence, basal, 24 h, PK04 Diversity Set, profiling panel (AID 1174).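 Note: MM1S multiple myeloma cell line; test concentration not given here.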 Conditions: higher = more signal, called active from +8 up or from −8 down.
For `CC(C)(C)N1CC=CC23O[C@@H]4/C=C\CCCOC(=O)C4[C@H]2C(=O)N(CCCCCO)[C@@H]3C1=O` (stereo not given in full), the z-score is 0.0676 (inactive).
Turning to `COCCCNC(=O)[C@@]1(CCS(=O)(=O)c2ccccc2)COC(c2ccc(OCCCO)cc2)=N1`, the z-score was -0.849 (inactive).
The same measure, in the same setting: as for `O=C1NC(=O)C2C1C=CC(C(O)c1ccc(B(O)O)cc1)N2Nc1ccc(Cl)cc1Cl` (stereo not given), the figure is -1.19 (inactive).
For `CCOc1cc(C(O)C2C=CC3C(=O)N(c4ccccc4)C(=O)C3N2Nc2ccccc2F)ccc1O` (stereo not given), the z-score was -0.454 (inactive).
For the compound `O=C1OCCC=C[C@H]2OC34C=CCN(c5ccc6ccccc6c5)C(=O)[C@H]3N(CCO)C(=O)[C@@H]4C12` (stereo not given in full), the z-score was -1.23 (inactive).
`CN(C)CCCNC(=O)[C@@]1(Cc2ccccc2I)c2ccccc2C(=O)N(C2CCCCC2)[C@H]1c1ccc(CO)cc1`: the z-score was -8.24 (active).
With `COc1ccc(C#Cc2ccc3c(c2)[C@]2(C(=O)N3)[C@H](C(=O)O)[C@H]3C(=O)O[C@H](c4ccccc4)[C@H](c4ccccc4)N3[C@@H]2c2ccccc2OCCO)cc1`, the z-score is -2.53 (inactive).
As to `COCCOC(=O)N1C(=O)[C@@]2(c3cc(C#CC4(O)CCCCCC4)ccc31)[C@H](c1ccc(O)cc1)N1[C@H](c3ccccc3)[C@H](c3ccccc3)OC(=O)[C@H]1[C@@H]2C(=O)N1CCCCCCC1`, the z-score is 0.341 (inactive).
Same read-out and setting: the figure for `[N-]=[N+]=Nc1ccccc1[C@@H]1OC(c2ccc(OCCCO)cc2)=N[C@]1(Cc1ccccc1)C(=O)NCCN1CCOCC1` is -1.37 (inactive); for `CCCCC(O)C1C=CC2C(=O)N(c3ccccc3)C(=O)C2N1Nc1ccccc1` (stereo not given) it is -0.125 (inactive); for `CC=CC(O)C1C=CC2C(=O)NC(=O)C2N1Nc1ccc(Cl)cc1Cl` (stereo not given) it is -1.53 (inactive).
For the compound `COC(=O)[C@H](Cc1ccccc1)N1CC2=CCCC=C[C@@H]2[C@H]1[C@H](O)Cc1ccccc1`, the z-score was 0.612 (inactive).
Same read-out and setting: the figure for `Cc1ccc(S[C@]2(C(=O)NC(C)C)CC(=O)N(C3CCCCC3)[C@@H]2c2ccc(CO)cc2I)cc1` is -0.611 (inactive).
The same measure, in the same setting: as for `CCCNC(=O)[C@@]1(c2ccc([N+](=O)[O-])cc2)CC(=O)N(C(C)C)[C@@H]1c1ccc(CO)cc1`, the figure is -0.96 (inactive); as for `COC(=O)[C@@]1(Cc2ccc(OC)cc2)[C@H]2c3cc(C(=O)N(C)C)[nH]c3C[C@H]2CN1C(=O)c1ccccc1`, -0.798 (inactive).
As to `O=C1N(CCS(=O)(=O)c2ccccc2)c2ccccc2C[C@]12N=C(c1ccc(OCCCO)cc1)O[C@@H]2c1ccccc1`, the z-score is -2.11 (inactive).
On the same count and under the same terms, as for `CC1=C([C@H](O)CCc2ccccc2)[C@H](CO)n2c(=O)n(-c3ccccc3)c(=O)n2C1`, the figure is 0.199 (inactive); as for `O=C1O[C@H](Cc2ccccc2)[C@@H]2[C@H]3C=CCCC=C3CN2[C@H]1Cc1ccc(O)cc1`, 0.303 (inactive); as for `CN(C)c1ccc(C(O)C2C=CC3C(=O)N(Cc4ccccc4)C(=O)C3N2n2cnnc2)cc1` (stereo not given), -0.253 (inactive).
On the same count and under the same terms, the figure for `COC(=O)[C@@]1(Cc2ccc(F)cc2)[C@H]2c3cc(C(=O)N(C)C)n(CCc4ccc(O)c(O)c4)c3C[C@H]2CN1C(=O)c1ccccc1` is -1.01 (inactive).
On the same count and under the same terms, the figure for `CCCC[C@H]1C[C@@H]1[C@@H]1N(C(C)=O)[C@H](c2cccc(OC)c2)CC12CC2` is 1.05 (inactive).
For the compound `CC(=O)OCC1C2CC[C@H]3C(OCc4ccc(F)cc4C(F)(F)F)OC[C@]4(C)[C@H]3C2=C(CN4C(=O)OC(C)(C)C)[C@H](C)C1COC(C)=O` (stereo not given in full), the z-score is -1.34 (inactive).
Same read-out and setting: as for `COc1ccccc1CN1C(=O)c2ccccc2[C@](Cc2ccccc2I)(C(=O)NCC(C)C)[C@@H]1c1ccc(CO)cc1`, the figure is 0.916 (inactive); as for `C[N+](C)(C)CCCC[C@@H]1NC(=O)[C@@H]2C[C@H](C(=O)NCc3ccc(F)cc3)[C@H](c3ccc(O)cc3)N2C1=O`, 0.0125 (inactive).
Regarding `CN1C(=O)C2C(C1=O)C1C=C(CCCO)C2C(C2CC2)N1Cc1cccc(OC(F)(F)F)c1` (stereo not given), the z-score is -0.551 (inactive).
The same measure, in the same setting: the figure for `COC(=O)[C@@]1(Cc2ccccc2)[C@H]2c3cc(C(=O)N(C)C)n(Cc4ccc(S(C)(=O)=O)cc4)c3C[C@H]2CN1C(=O)c1ccccc1` is -2.74 (inactive); for `O=C1c2ccccc2[C@@]2(Cc3ccccc3N(Cc3ccccc3)C2=O)[C@H](c2ccc(CO)cc2)N1Cc1ccccc1Cl` it is 0.685 (inactive); for `O=C1C[C@@](C(=O)NCc2ccccc2)(c2ccc([N+](=O)[O-])cc2)[C@@H](c2ccc(CO)cc2)N1C1CCCCC1` it is -0.163 (inactive).
The same measure, in the same setting: as for `CC(C)c1nc2cc(Br)ccc2c(=O)o1`, the figure is -0.47 (inactive).
On the same count and under the same terms, as for `CCOC(=O)C1=CCC(c2cc3ccccc3[nH]2)N(CCN2CC(C(=O)OCC)=CCC2c2cc3ccccc3[nH]2)C1` (stereo not given), the figure is -1.98 (inactive); as for `O=C(NC1CC1)[C@@H]1c2ccccc2C(=O)N(CC23CC4CC(CC(C4)C2)C3)[C@H]1c1ccc(CO)cc1`, 0.74 (inactive).
For the compound `N#Cc1ccc(NN2C(C(O)C3CC=CCC3)C=CC3C(=O)N(c4ccccc4)C(=O)C32)cc1` (stereo not given), the z-score is -0.609 (inactive).
On the same count and under the same terms, the figure for `O=C(NCC(O)CO)C1N=C(c2ccc(OCCCO)cc2)N(c2ccccc2)O1` (stereo not given) is -0.783 (inactive).
For `CCCC[C@H]1OB(O)C[C@H]2C1=C(COc1ccccc1)C[C@H]1C(=O)C=CC(=O)[C@H]12`, the z-score is -0.286 (inactive).
On the same count and under the same terms, the figure for `COCCn1c(C(=O)N(C)C)cc2c1C[C@H]1CN(C(=O)c3ccccc3)[C@@](Cc3ccc(OC)cc3)(C(=O)OC)[C@@H]21` is -1.43 (inactive).
